Assay results published in PubChem BioAssay (Tox21).
Inconclusive results are not listed. Unmarked numbers belong to inactive results. Calls of active or inactive are those of the source. Calls come from the whole dose curve; as a rule, active = well fitted inhibition curve with a large enough effect in the signal ratio in the repeat runs (not every such curve was filed as active); inconclusive = weak or mixed curves, or effect the other way; inactive = no such curve, though single readings can be large or run the other way; the % refers to the signal ratio.

Biological target: Glucocorticoid receptor (Homo sapiens) (UniProt P04150)
Sequence (P04150 whole entry, looked up): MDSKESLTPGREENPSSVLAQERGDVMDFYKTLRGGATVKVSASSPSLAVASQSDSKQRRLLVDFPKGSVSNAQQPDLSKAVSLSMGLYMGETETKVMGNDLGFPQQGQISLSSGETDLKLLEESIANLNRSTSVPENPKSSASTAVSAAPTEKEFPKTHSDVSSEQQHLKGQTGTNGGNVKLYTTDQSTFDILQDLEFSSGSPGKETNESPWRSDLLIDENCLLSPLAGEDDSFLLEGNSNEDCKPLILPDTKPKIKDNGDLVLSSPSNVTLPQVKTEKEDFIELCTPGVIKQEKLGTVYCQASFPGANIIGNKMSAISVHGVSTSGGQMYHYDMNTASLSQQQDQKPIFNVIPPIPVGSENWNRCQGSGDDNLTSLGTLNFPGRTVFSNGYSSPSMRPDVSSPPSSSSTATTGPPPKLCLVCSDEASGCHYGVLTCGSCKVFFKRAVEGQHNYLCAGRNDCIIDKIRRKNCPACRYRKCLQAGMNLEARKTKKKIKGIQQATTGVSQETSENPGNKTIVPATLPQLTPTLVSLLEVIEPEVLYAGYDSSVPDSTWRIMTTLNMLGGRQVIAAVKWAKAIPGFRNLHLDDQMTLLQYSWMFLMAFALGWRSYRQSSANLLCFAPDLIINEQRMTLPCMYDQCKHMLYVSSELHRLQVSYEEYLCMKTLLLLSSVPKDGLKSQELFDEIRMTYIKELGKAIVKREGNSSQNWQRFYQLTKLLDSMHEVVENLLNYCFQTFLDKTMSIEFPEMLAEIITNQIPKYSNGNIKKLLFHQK
Test: qHTS assay to identify small molecule antagonists of the glucocorticoid receptor (GR) signaling pathway (AID 720692)
Details: GR-bla HeLa, beta-lactamase FRET ratio, dexamethasone-stimulated, 18 h; series mostly up to 58.5 µM
Summary of the method: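 Tox21 10K library screened in concentration-response for blockade of dexamethasone (5 nM final)-induced GRE-bla reporter activity in HeLa cells; 18 h treatment, fluorescence read.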
% is set by controls: 0 for no effect and ±100 for the full control effect.

Compound	outcome	activity change, negative = inhibition
CCCCS	inactive	
CCNC(=O)C(C)OC(=O)Nc1ccccc1 (stereo unspecified)	inactive	
O=C(O)CCC(=O)Nc1ccc(S(=O)(=O)Nc2nccs2)cc1	inactive	
COC(=O)c1ccccc1Cl	inactive	
Cc1ccc2cccnc2c1	inactive	
Cc1cc(N)no1	inactive	
CN(C)CCC[C@@]1(c2ccc(F)cc2)OCc2cc(C#N)ccc21	inactive	
CCN(CC)CC	inactive	
O=C(O)CCCCCCCCCC(=O)O	inactive	
CCOCCOCCOC(C)=O	inactive	
NC[C@H]1O[C@H](O[C@H]2[C@H](O)[C@@H](O[C@H]3O[C@H](CO)[C@@H](O)[C@H](N)[C@H]3O)[C@H](N)C[C@@H]2N)[C@H](N)[C@@H](O)[C@@H]1O	inactive	
CC(C)(O)CCCC1=CCC(C=O)CC1 (stereo unspecified)	inactive	
CCc1ccc(CC)cc1	inactive	
CCCCCCCCCCCCCCCC(=O)OC	inactive	
CC[N+](C)(CC)CC	inactive	
CCCCCCCCCCCCCCCCN(C)C		-19.5% [at 7.04 µM]
O=C(O)COc1ccc2ccccc2c1	inactive	
CCCC(C)C(O)CC (stereo unspecified)	inactive	
N=C(N)N	inactive	
CN1C(CCl)Nc2cc(Cl)c(S(N)(=O)=O)cc2S1(=O)=O (stereo unspecified)	inactive	
CC(C)(C)C(=O)CC(=O)C(C)(C)C	inactive	
